Source: PubChem BioAssay (NCATS)
Records with an inconclusive call do not appear. Active and inactive are the calls of the source. Calls follow the shape of the dose curve; as a rule, active = well fitted curve in the direction sought with a large enough effect; inconclusive = small, poorly fitted or top-dose-only effect, or another doubt; inactive = no such curve, though single readings can be large; an effect the other way counts as inactive or inconclusive.

What was measured:
[1] = Quantitative High-Throughput drug screen in 47 multiple myeloma cell lines against the NCATS MIPE library collection: FR4_PLB cell viability assay (AID 1918924; also: nearly all actives have a fitted effect of over 35% in size; also: potency is read from the fitted curve at half-maximal effect)
Method in brief: (§1)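 Myeloma cell lines, 500 cells per well, exposed to MIPE 4.0 library compounds for 48 h at 37C, 5% CO2. Viability from ATP by CellTiter-Glo luminescence; normalised to DMSO (100%) and media-only (0%) wells.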

[2] = Quantitative High-Throughput drug screen in 47 multiple myeloma cell lines against the NCATS MIPE library collection: Delta47_JCRB cell viability assay (AID 1918925; also: nearly all actives have a fitted effect of over 45% in size; also: potency is read from the fitted curve at half-maximal effect)
Method in brief: (§2)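 Steps: seed 500 cells per well; pin-transfer MIPE 4.0 library; incubate 48 h at 37C, 5% CO2, humidified; add CellTiter-Glo, 5 min room temperature; read luminescence.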

[3] = Quantitative High-Throughput drug screen in 47 multiple myeloma cell lines against the NCATS MIPE library collection: EJM_DSMZ cell viability assay (AID 1918926; also: nearly all actives have a fitted effect of over 30% in size; also: potency is read from the fitted curve at half-maximal effect)
Method in brief: as §2

[4] = Quantitative High-Throughput drug screen in 47 multiple myeloma cell lines against the NCATS MIPE library collection: ARP1_JJKsccF8 cell viability assay (AID 1918928; also: nearly all actives have a fitted effect of over 40% in size; also: potency is read from the fitted curve at half-maximal effect)
Method in brief: (§3)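 Myeloma cells, 500 per well, were exposed to MIPE 4.0 drugs by pin transfer for 48 h at 37 °C, 5% CO2. Viability was read as ATP luminescence with CellTiter-Glo, normalised to DMSO-only (100%) and medium-only (0%) wells.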

[5] = Quantitative High-Throughput drug screen in 47 multiple myeloma cell lines against the NCATS MIPE library collection: ARD_JJKsccE7 cell viability assay (AID 1918929; also: potency is read from the fitted curve at half-maximal effect)
Method in brief: as §2

[6] = Quantitative High-Throughput drug screen in 47 multiple myeloma cell lines against the NCATS MIPE library collection: Karpas620_DSMZ cell viability assay (AID 1918959); also: nearly all actives have a fitted effect of over 30% in size; also: potency is read from the fitted curve at half-maximal effect
Method in brief: as §1

[7] = Quantitative High-Throughput drug screen in 47 multiple myeloma cell lines against the NCATS MIPE library collection: KMM1_JCRB cell viability assay (AID 1918960); also: nearly all actives have a fitted effect of over 30% in size; also: potency is read from the fitted curve at half-maximal effect
Method in brief: as §3

[8] = Quantitative High-Throughput drug screen in 47 multiple myeloma cell lines against the NCATS MIPE library collection: JIM3_ECACC cell viability assay (AID 1918963; also: nearly all actives have a fitted effect of over 35% in size; also: potency is read from the fitted curve at half-maximal effect)
Method in brief: as §1

[9] = Quantitative High-Throughput drug screen in 47 multiple myeloma cell lines against the NCATS MIPE library collection: JIM1_ECACC cell viability assay (AID 1918964; also: potency is read from the fitted curve at half-maximal effect)
Method in brief: as §2

[10] = Quantitative High-Throughput drug screen in 47 multiple myeloma cell lines against the NCATS MIPE library collection: INA6_PLB cell viability assay (AID 1918965; also: nearly all actives have a fitted effect of over 55% in size; also: potency is read from the fitted curve at half-maximal effect)
Method in brief: as §1

[11] = Quantitative High-Throughput drug screen in 47 multiple myeloma cell lines against the NCATS MIPE library collection: JJN3_DSMZ cell viability assay (AID 1918966; also: nearly all actives have a fitted effect of over 50% in size; also: potency is read from the fitted curve at half-maximal effect)
Method in brief: as §2

[12] = Quantitative High-Throughput drug screen in 47 multiple myeloma cell lines against the NCATS MIPE library collection: H1112_PLB cell viability assay (AID 1918967; also: nearly all actives have a fitted effect of over 30% in size; also: potency is read from the fitted curve at half-maximal effect)
Method in brief: as §2

[13] = Quantitative High-Throughput drug screen in 47 multiple myeloma cell lines against the NCATS MIPE library collection: Karpas25_ECACC cell viability assay (AID 1918968; also: nearly all actives have a fitted effect of over 35% in size; also: potency is read from the fitted curve at half-maximal effect)
Method in brief: as §2

[14] = Quantitative High-Throughput drug screen in 47 multiple myeloma cell lines against the NCATS MIPE library collection: Karpas417_ECACC cell viability assay (AID 1918961); settings: Karpas417 myeloma viability, CellTiter-Glo ATP luminescence, 48 h; viability (% of DMSO): at 45.8 µM (top of the series); also: potency is read from the fitted curve at half-maximal effect
Method in brief: as §1

[15] = Quantitative High-Throughput drug screen in 47 multiple myeloma cell lines against the NCATS MIPE library collection: AMO1_DSMZ cell viability assay (AID 1918927; also: nearly all actives have a fitted effect of over 30% in size)
Method in brief: as §2

[16] = Quantitative High-Throughput drug screen in 47 multiple myeloma cell lines against the NCATS MIPE library collection: KHM11_PLB cell viability assay (AID 1918962); also: nearly all actives have a fitted effect of over 35% in size; also: potency is read from the fitted curve at half-maximal effect
Method in brief: as §1

Measured: Potency

CC1=CC(=O)c2ccccc2C1=O
active: [1] 26.4 µM | [2] 16.6 µM | [3] 20.9 µM | [4] 16.6 µM | [6] 14.8 µM | [8] 23.5 µM | [10] 8.33 µM | [11] 13.2 µM | [12] 20.9 µM | [13] 9.35 µM
inactive: [5] | [7] | [9]

Nc1nc(N)nc(-c2cc(Cl)ccc2Cl)n1
inactive: [1] | [2] | [3] | [4] | [7] | [14] | [8] | [11] | [12]

N=C(N)c1ccc(OCCCCCOc2ccc(C(=N)N)cc2)cc1
inactive: [5] | [9]
active: [1] 18.7 µM | [2] 5.26 µM | [3] 14.8 µM | [4] 16.6 µM | [7] 5.26 µM | [11] 16.6 µM | [13] 2.96 µM

NC(=O)c1cccc(N)c1
inactive: [1] | [2] | [3] | [4] | [7] | [8] | [10] | [12] | [13]

CNCC[C@H](Oc1cccc2ccccc12)c1cccs1
active: [1] 3.72 µM | [2] 2.35 µM | [3] 0.935 µM | [4] 18.7 µM | [6] 23.5 µM | [7] 26.4 µM | [8] 5.26 µM | [10] 7.43 µM | [12] 2.35 µM | [13] 2.96 µM

OC(Cn1cncn1)(Cn1cncn1)c1ccc(F)cc1F
not listed: [2] | [9] | [11] | [14] | [15] | [16]
inactive: all other assays above

O=c1oc2c(O)c(O)cc3c(=O)oc4c(O)c(O)cc1c4c23
inactive: [1] | [2] | [8] | [10] | [12] | [13]

COC(=O)Nc1nc2ccc(S(=O)c3ccccc3)cc2[nH]1 (centres undefined)
active: [1] 7.43 µM | [2] 6.62 µM | [4] 16.6 µM | [8] 20.9 µM | [10] 18.7 µM | [13] 16.6 µM
inactive: [6] | [7]

COc1ccc2cc3[n+](cc2c1OC)CCc1cc2c(cc1-3)OCO2
active: [1] 14.8 µM | [2] 5.26 µM | [4] 6.62 µM | [5] 5.9 µM | [6] 14.8 µM | [7] 10.5 µM | [14] 9.35 µM | [9] 16.6 µM | [11] 11.8 µM | [12] 14.8 µM | [13] 2.64 µM

CN(Cc1cc(Br)cc(Br)c1N)C1CCCCC1
inactive: [1] | [2] | [15] | [4] | [5] | [6] | [8] | [12]

Nc1nc(=S)c2[nH]cnc2[nH]1
inactive: [6] | [7] | [14]
active: [1] 1.66 µM | [2] 2.96 µM | [4] 1.32 µM | [16] 4.18 µM | [8] 9.35 µM | [11] 4.69 µM | [12] 14.8 µM | [13] 1.48 µM

COc1cnc(NS(=O)(=O)c2ccc(N)cc2)nc1
active: [14] 11.8 µM
inactive: [1] | [3] | [4] | [8] | [12]

CN(CCOc1ccc(CC2SC(=O)NC2=O)cc1)c1ccccn1 (centres undefined)
inactive: [1] | [2] | [15] | [7] | [8] | [10] | [12] | [13]
active: [6] 0.0019 µM

Nc1ccc(S(=O)(=O)Nc2ccccn2)cc1
inactive: [1] | [3] | [15] | [4] | [5] | [7] | [14] | [8] | [12]

CCN(CC)CCn1c(=O)c(Cc2ccc(OC)cc2)nc2ccccc21
not listed: [2] | [9] | [10] | [11] | [13] | [16]
inactive: all other assays above

Cn1nnc2c(C(N)=O)ncn2c1=O
not listed: [2] | [6] | [9] | [10] | [14] | [16]
inactive: all other assays above

CC(=O)[C@H]1CC[C@H]2[C@@H]3CC=C4C[C@@H](O)CC[C@]4(C)[C@H]3CC[C@]12C
inactive: [1] | [2] | [5] | [6] | [7] | [8] | [12] | [13]

NC(=O)N1c2ccccc2CC(=O)c2ccccc21
inactive: [1] | [2] | [4] | [6] | [7] | [8] | [12] | [13]

COc1nc(N)nc2c1ncn2[C@@H]1O[C@H](CO)[C@@H](O)[C@@H]1O
active: [11] 13.2 µM
not listed: [3] | [5] | [10] | [15] | [16]
inactive: all other assays above

NNC(=O)c1ccncc1
not listed: [3] | [9] | [11] | [14] | [15]
inactive: all other assays above

CCCOc1ccc(C(=O)OCCN(CC)CC)cc1N
inactive: [1] | [3] | [4] | [6] | [7] | [8] | [11] | [12]
